The source of these data is PubChem BioAssay (EPA / NIEHS).

Results filed as inconclusive are left out. Active and inactive are the calls of the source. Rule for the calls, unless noted: active = hit-call score of the fitted dose curve at least 0.9, where 1 is the maximum; inconclusive = response in the unintended direction; inactive = score below 0.9.

Estrogen receptor beta (Homo sapiens), sequence (Q92731 whole entry, looked up, the tested form may be a part): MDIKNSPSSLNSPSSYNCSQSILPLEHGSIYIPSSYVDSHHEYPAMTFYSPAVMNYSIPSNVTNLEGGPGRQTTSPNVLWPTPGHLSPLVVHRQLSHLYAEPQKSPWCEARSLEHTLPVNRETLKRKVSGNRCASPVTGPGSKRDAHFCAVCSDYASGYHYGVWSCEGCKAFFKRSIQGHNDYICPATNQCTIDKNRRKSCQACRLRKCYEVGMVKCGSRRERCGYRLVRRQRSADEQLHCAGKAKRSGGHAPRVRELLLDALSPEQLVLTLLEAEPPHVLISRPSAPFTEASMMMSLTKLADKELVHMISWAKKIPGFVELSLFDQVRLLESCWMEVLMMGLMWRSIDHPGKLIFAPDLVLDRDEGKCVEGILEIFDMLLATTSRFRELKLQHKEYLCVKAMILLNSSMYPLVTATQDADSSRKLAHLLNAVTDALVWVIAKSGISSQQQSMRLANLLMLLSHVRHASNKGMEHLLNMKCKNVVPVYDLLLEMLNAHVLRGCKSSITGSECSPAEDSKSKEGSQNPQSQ
Retinoic acid receptor RXR-alpha (Homo sapiens), sequence (P19793 whole entry, looked up, the tested form may be a part): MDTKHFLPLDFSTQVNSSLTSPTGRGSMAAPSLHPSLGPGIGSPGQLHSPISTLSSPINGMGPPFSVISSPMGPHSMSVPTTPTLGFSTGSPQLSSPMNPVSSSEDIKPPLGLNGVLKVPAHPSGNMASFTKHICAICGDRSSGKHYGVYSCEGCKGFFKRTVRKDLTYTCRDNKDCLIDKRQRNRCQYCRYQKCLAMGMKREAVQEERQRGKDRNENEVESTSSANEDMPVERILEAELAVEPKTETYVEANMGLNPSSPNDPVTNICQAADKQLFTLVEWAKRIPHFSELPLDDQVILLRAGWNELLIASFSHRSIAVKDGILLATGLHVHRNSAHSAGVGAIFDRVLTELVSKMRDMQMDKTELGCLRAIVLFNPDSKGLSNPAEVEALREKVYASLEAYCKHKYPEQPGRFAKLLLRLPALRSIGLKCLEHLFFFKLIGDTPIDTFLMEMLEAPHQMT
Bile acid receptor (Homo sapiens), sequence (Q96RI1 whole entry, looked up, the tested form may be a part): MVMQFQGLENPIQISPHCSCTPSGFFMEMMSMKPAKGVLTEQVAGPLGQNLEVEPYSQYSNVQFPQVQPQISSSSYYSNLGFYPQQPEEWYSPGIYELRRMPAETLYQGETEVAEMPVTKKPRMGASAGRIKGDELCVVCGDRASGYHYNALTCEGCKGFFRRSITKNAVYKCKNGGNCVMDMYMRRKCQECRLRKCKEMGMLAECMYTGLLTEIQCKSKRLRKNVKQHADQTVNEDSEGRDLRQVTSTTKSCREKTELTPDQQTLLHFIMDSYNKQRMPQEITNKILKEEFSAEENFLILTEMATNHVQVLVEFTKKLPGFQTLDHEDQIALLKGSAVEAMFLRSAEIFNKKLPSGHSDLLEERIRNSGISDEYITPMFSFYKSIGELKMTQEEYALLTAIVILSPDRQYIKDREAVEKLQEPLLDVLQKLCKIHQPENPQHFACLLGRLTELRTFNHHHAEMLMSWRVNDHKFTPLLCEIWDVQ
Peroxisome proliferator-activated receptor gamma (Homo sapiens), sequence (P37231 whole entry, looked up, the tested form may be a part): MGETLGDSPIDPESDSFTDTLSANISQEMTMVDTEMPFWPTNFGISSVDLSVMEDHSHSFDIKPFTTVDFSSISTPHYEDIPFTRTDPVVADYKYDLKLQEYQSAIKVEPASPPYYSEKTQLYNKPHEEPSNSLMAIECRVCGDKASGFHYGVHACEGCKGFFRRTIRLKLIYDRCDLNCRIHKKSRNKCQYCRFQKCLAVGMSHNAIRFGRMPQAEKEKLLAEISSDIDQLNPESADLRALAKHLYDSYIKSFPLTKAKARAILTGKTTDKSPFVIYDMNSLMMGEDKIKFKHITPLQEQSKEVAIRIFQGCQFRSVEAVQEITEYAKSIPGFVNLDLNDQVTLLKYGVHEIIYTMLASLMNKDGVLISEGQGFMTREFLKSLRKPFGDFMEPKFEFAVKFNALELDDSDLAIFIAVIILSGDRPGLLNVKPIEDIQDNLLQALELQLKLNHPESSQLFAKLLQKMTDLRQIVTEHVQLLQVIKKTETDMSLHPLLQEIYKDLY
Estrogen receptor (Homo sapiens), sequence (P03372 whole entry, looked up): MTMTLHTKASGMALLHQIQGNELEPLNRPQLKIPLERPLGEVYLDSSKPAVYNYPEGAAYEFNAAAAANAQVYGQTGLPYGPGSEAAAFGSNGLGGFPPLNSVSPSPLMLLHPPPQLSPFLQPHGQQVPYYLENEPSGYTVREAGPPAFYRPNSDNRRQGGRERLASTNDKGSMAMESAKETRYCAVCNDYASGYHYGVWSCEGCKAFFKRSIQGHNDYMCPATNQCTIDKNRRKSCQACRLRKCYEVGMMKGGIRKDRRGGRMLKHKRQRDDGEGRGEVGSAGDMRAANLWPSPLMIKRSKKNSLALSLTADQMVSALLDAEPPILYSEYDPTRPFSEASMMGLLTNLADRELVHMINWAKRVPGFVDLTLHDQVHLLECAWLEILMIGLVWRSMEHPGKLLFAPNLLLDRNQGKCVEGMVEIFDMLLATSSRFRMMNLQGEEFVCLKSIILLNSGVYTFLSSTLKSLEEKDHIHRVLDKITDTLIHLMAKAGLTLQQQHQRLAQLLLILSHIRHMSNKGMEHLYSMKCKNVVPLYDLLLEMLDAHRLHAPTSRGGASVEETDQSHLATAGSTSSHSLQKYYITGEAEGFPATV

In the first assay the target is Estrogen receptor beta (Homo sapiens) (UniProt Q92731). The assay can be described thus: OT_ER_ERbERb_1440: Odyssey Thera (OT) 24-hour HEK293T Protein-Complementation Assay for Estrogen Receptor-beta/-beta Homodimer (AID 2283380).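 Note: scored as signal increase over DMSO baseline for both agonists and antagonists.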 In outline:
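HEK293T cells stably expressing ER beta LBD (aa 310-547) homodimer fragment-complementation reporter, dosed 24 h. Cells formaldehyde-fixed, Draq5-stained; gain in nuclear (agonist) or nuclear plus cytoplasmic (antagonist) fluorescence versus DMSO read by laser scanning cytometry.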
Regarding `CCOc1ccccc1O`, the result was inactive.

Take `OCC#CCO`: the compound was classed as inactive.

Turning to `COc1ccc(N=Nc2cc(C)c(N=Nc3ccc(S(=O)(=O)O)cc3)cc2OC)cc1`, the outcome was inactive.

For `CCCC(=O)OC(C)(C)Cc1ccccc1`, the outcome was inactive.

In the case of `[O-]n1ccccc1=S.[O-]n1ccccc1=S.[Zn+2]`, the result was inactive.

With `CCC(=O)O[C@@H]1C[C@H]2CC[C@]1(C)C2(C)C`, the result was inactive.

In a further assay the target is Estrogen receptor (Homo sapiens) (UniProt P03372). Kind of assay: OT_ERa_GFPERaERE_0480: Odyssey Thera (OT) 8-hour HeLa Transcription Induction Assay for Estrogen Receptor (AID 2283381; active = hit-call score of the fitted dose curve at least 0.9, where 1 is the maximum; inactive = score below 0.9). In outline:
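Fluorescent reporter signal, imaged by microscopy and scored with image-analysis algorithms, was taken 8 h after chemical dosing of HeLa cells; activity was fitted upward relative to DMSO.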
Turning to `OCC(O)c1ccccc1` (stereo not given), the call was inactive.

As to `CS(=O)(=O)OCCCCOS(C)(=O)=O`, the call was inactive.

Take `CC(C)NCC(O)COc1ccc(CC(N)=O)cc1` (stereo not given): the compound was called inactive.

The next assay shares this target. The assay can be described thus: OT_ERa_GFPERaERE_0120: Odyssey Thera (OT) 2-hour HeLa Transcription Induction Assay for Estrogen Receptor (AID 2283382). The gist of the method:
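HeLa, 384-well, 2 h chemical exposure; GFP reporter induction (ERE), fluorescence microscopy; high content image analysis; positive fitting direction vs DMSO.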
For the compound `OCC(O)c1ccccc1` (stereo not given), the call was inactive.

On to `CS(=O)(=O)OCCCCOS(C)(=O)=O`, for which the result was inactive.

`CC(C)NCC(O)COc1ccc(CC(N)=O)cc1` (stereo not given): the result was inactive.

The target in a further assay is Bile acid receptor (Homo sapiens) (UniProt Q96RI1). Kind of assay: OT_FXR_FXRSRC1_0480: Odyssey Thera (OT) 8-hour HEK293T Protein-Complementation Assay for Farnesoid X receptor/SRC-1 Co-activator (AID 2283383). The gist of the method:
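Human kidney HEK293T cells carried FXR/SRC-1 fragment-complementation constructs. Compounds were added and incubated 8 h. Reporter reassembly upon receptor–co-activator interaction was then quantified by fluorescence, with curves fitted in the positive direction relative to DMSO.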
As to `O=c1c(O)c(-c2ccc(O)cc2)oc2cc(O)cc(O)c12`, the compound was classed as inactive.

One may read the AC50 as the midpoint of the concentration-response curve, whichever way the signal moves. For the compound `CCc1cc(C(C)(C)C)c(O)c(C(C)(C)C)c1`, the AC50 is 33.6 µM (active).

Regarding `CCCCC1CCC(O)CC1` (stereo not given), the compound was called inactive.

Regarding `O=CCc1ccccc1`, the AC50 was 30.1 µM (active).

For the compound `C=C1C[C@]23C[C@@]1(O)CC[C@H]2[C@@]12C=C[C@H](O)[C@@](C)(C(=O)O1)[C@H]2[C@@H]3C(=O)O`, the outcome was inactive.

As for `CC(C)CC(C)CC(O)CC(C)C` (stereo not given), the compound was classed as inactive.

As to `CCCC(C)=O`, the result was inactive.

Consider `CC(C)CCOC(=O)c1ccccc1`, for which the compound was classed as inactive.

Consider `Cc1ccc(S(N)(=O)=O)cc1`, for which the result was inactive.

For the compound `O=C1OC(=O)c2c(Cl)c(Cl)c(Cl)c(Cl)c21`, the result was inactive.

For another assay the target is unchanged. Kind of assay: OT_FXR_FXRSRC1_1440: Odyssey Thera (OT) 24-hour HEK293T Protein-Complementation Assay for Farnesoid X receptor/SRC-1 Co-activator (AID 2283384). In outline:
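Compounds are applied to human kidney HEK293T cells expressing bait and prey fused to reporter protein fragments; after 24 h, reconstituted reporter fluorescence is measured. Activity is fitted as signal gain over DMSO.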
In the case of `O=c1c(O)c(-c2ccc(O)cc2)oc2cc(O)cc(O)c12`, the AC50 is 19.8 µM (active).

Consider `CCc1cc(C(C)(C)C)c(O)c(C(C)(C)C)c1`, for which the call was inactive.

For the compound `OCCc1ccccc1`, the outcome was inactive.

For the compound `O=C(O)c1ccc(O)cc1`, the compound was called inactive.

`CCCCC1CCC(O)CC1` (stereo not given): the call was inactive.

For the compound `CC(C)CC(C)CC(O)CC(C)C` (stereo not given), the compound was classed as inactive.

As to `CS(C)=O`, the outcome was inactive.

As for `CCCC(C)=O`, the compound was called inactive.

As for `CCNCCO`, the compound was classed as inactive.

For `CCCOCCO`, the result was inactive.

Take `Oc1ccc2cc(SSc3ccc4cc(O)ccc4c3)ccc2c1`: the AC50 is 75.3 µM (active).

The target of a further assay is Retinoic acid receptor RXR-alpha (Homo sapiens) (UniProt P19793). Kind of assay: OT_NURR1_NURR1RXRa_0480: Odyssey Thera (OT) 8-hour HEK293T Protein Complementation Assay for Nurr1/retinoid X receptor (RXR) (AID 2283385). In outline:
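8 h compound exposure, HEK293T; Nurr1/RXRα fragment complementation; fluorescence intensity; positive fitting direction vs DMSO baseline.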
With `O=C(O)CCCCCCCCC(=O)O`, the call was inactive.

With `OCC(O)c1ccccc1` (stereo not given), the call was inactive.

For the compound `O=c1c(O)c(-c2ccc(O)cc2)oc2cc(O)cc(O)c12`, the result was inactive.

For `CCc1cc(C(C)(C)C)c(O)c(C(C)(C)C)c1`, the AC50 was 83.8 µM (active).

Turning to `CCCCCCCC/C=C\CCCCCCCC(=O)OCC`, the result was inactive.

In the case of `COCCOCCOCCO`, the result was inactive.

Regarding `CCCCC1CCC(O)CC1` (stereo not given), the result was inactive.

For `CCOc1ccc(N=Nc2ccc(C=Cc3ccc(N=Nc4ccc(OCC)cc4)cc3S(=O)(=O)O)c(S(=O)(=O)O)c2)cc1`, the compound was classed as inactive.

Regarding `O=CCc1ccccc1`, the half-maximal activity concentration (AC50) was 19.1 µM (active).

In the case of `O=C1OC[C@H](Cc2cccc(O)c2)[C@H]1Cc1cccc(O)c1`, the compound was called inactive.

With `CS(C)=O`, the call was inactive.

As to `CCCC(C)=O`, the result was inactive.

Consider `CS(=O)(=O)OCCCCOS(C)(=O)=O`, for which the compound was classed as inactive.

For the compound `CCCCCCC(CO)CCCC` (stereo not given), the result was inactive.

Turning to `CCCCCC(=O)CC`, the compound was called inactive.

In the case of `Oc1ccc2cc(SSc3ccc4cc(O)ccc4c3)ccc2c1`, the AC50 is 78.7 µM (active).

Consider `CCOC(=O)C1OC1c1ccccc1` (stereo not given), for which the result was inactive.

As for `O=C1OC(=O)c2c(Cl)c(Cl)c(Cl)c(Cl)c21`, the outcome was inactive.

For the compound `CC(C)NCC(O)COc1ccc(CC(N)=O)cc1` (stereo not given), the result was inactive.

The next assay shares this target. The assay can be described thus: OT_NURR1_NURR1RXRa_1440: Odyssey Thera (OT) 24-hour HEK293T Protein Complementation Assay for Nurr1/retinoid X receptor (RXR) (AID 2283386). In outline:
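Interaction of Nurr1 with RXRα brings fused reporter fragments together in human HEK293T cells, restoring a functional reporter. Fluorescence intensity is measured 24 h after chemical treatment, and values are analysed in the positive direction against DMSO.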
In the case of `O=C(O)CCCCCCCCC(=O)O`, the call was inactive.

For `OCC(O)c1ccccc1` (stereo not given), the call was inactive.

In the case of `O=c1c(O)c(-c2ccc(O)cc2)oc2cc(O)cc(O)c12`, the call was inactive.

Take `CCc1cc(C(C)(C)C)c(O)c(C(C)(C)C)c1`: the AC50 was 86.2 µM (active).

As for `OCCc1ccccc1`, the call was inactive.

With `CCOc1ccccc1O`, the call was inactive.

For the compound `OCC#CCO`, the compound was classed as inactive.

On to `COCCOCCOCCO`, for which the call was inactive.

Regarding `O=C(O)c1ccc(O)cc1`, the outcome was inactive.

For `CCCCC1CCC(O)CC1` (stereo not given), the compound was called inactive.

`CCOc1ccc(N=Nc2ccc(C=Cc3ccc(N=Nc4ccc(OCC)cc4)cc3S(=O)(=O)O)c(S(=O)(=O)O)c2)cc1`: the compound was classed as inactive.

Take `O=CCc1ccccc1`: the result was inactive.

In the case of `C=C1C[C@]23C[C@@]1(O)CC[C@H]2[C@@]12C=C[C@H](O)[C@@](C)(C(=O)O1)[C@H]2[C@@H]3C(=O)O`, the compound was called inactive.

Turning to `CC(C)CC(C)CC(O)CC(C)C` (stereo not given), the compound was called inactive.

For the compound `CS(C)=O`, the outcome was inactive.

In the case of `CCCC(C)=O`, the compound was classed as inactive.

In the case of `CC(C)CCOC(=O)c1ccccc1`, the outcome was inactive.

As to `CCNCCO`, the compound was classed as inactive.

As for `CS(=O)(=O)OCCCCOS(C)(=O)=O`, the compound was called inactive.

Consider `CCCOCCO`, for which the result was inactive.

Regarding `CCCCCCC(CO)CCCC` (stereo not given), the compound was called inactive.

Consider `CCCCCC(=O)CC`, for which the result was inactive.

For `Oc1ccc2cc(SSc3ccc4cc(O)ccc4c3)ccc2c1`, the AC50 is 19.7 µM (active).

Turning to `CCOC(=O)C1OC1c1ccccc1` (stereo not given), the compound was called inactive.

`CCC(=O)O[C@@H]1C[C@H]2CC[C@]1(C)C2(C)C`: the compound was called inactive.

`CC(C)NCC(O)COc1ccc(CC(N)=O)cc1` (stereo not given): the compound was classed as inactive.

For another assay, the target named is Peroxisome proliferator-activated receptor gamma (Homo sapiens) (UniProt P37231). Kind of assay: OT_PPARg_PPARgSRC1_0480: Odyssey Thera (OT) 8-hour Protein-Complementation Assay for Peroxisome Proliferator-activated Receptor Gamma / SRC-1 Co-activator (AID 2283387).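 Note: nuclear to cytoplasmic split Venus YFP fluorescence ratio reporting PPARg SRC-1 interaction.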 The gist of the method:
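Protein-fragment complementation in HEK293T: Venus YFP halves (residues 1-158, 159-239, mutated to IFP1/IFP2) fused to PPARg/SRC-1. 8 h exposure; N/C ratio at 488 nm; DMSO negative control.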
Regarding `O=C(O)CCCCCCCCC(=O)O`, the compound was classed as inactive.

Turning to `CCc1cc(C(C)(C)C)c(O)c(C(C)(C)C)c1`, the compound was called inactive.

As for `CCCCCCCCCCCCCCN(CCO)CCO`, the compound was called inactive.

With `CCOc1ccccc1O`, the compound was called inactive.

`OCC#CCO`: the result was inactive.

In the case of `COc1ccc(N=Nc2cc(C)c(N=Nc3ccc(S(=O)(=O)O)cc3)cc2OC)cc1`, the call was inactive.

`O=C(O)c1ccc(O)cc1`: the result was inactive.

With `CCCCC1CCC(O)CC1` (stereo not given), the outcome was inactive.

In the case of `CCOc1ccc(N=Nc2ccc(C=Cc3ccc(N=Nc4ccc(OCC)cc4)cc3S(=O)(=O)O)c(S(=O)(=O)O)c2)cc1`, the call was inactive.

In the case of `C=C1C[C@]23C[C@@]1(O)CC[C@H]2[C@@]12C=C[C@H](O)[C@@](C)(C(=O)O1)[C@H]2[C@@H]3C(=O)O`, the call was inactive.

For the compound `O=C1OC[C@H](Cc2cccc(O)c2)[C@H]1Cc1cccc(O)c1`, the outcome was inactive.

As for `CCCC(C)=O`, the compound was classed as inactive.

With `CC1(C)C(=O)N(Cl)C(=O)N1Br`, the compound was classed as inactive.

Consider `CCCC(=O)OC(C)(C)Cc1ccccc1`, for which the compound was classed as inactive.

Consider `CC(C)CCOC(=O)c1ccccc1`, for which the compound was called inactive.

For `[O-]n1ccccc1=S.[O-]n1ccccc1=S.[Zn+2]`, the result was inactive.

With `CCCOCCO`, the outcome was inactive.

As to `Cc1ccc(S(N)(=O)=O)cc1`, the compound was classed as inactive.

As to `CCCCCC(=O)CC`, the outcome was inactive.

Consider `Oc1ccc2cc(SSc3ccc4cc(O)ccc4c3)ccc2c1`, for which the compound was classed as inactive.

For the compound `CCOC(=O)C1OC1c1ccccc1` (stereo not given), the outcome was inactive.

In the case of `O=C1OC(=O)c2c(Cl)c(Cl)c(Cl)c(Cl)c21`, the call was inactive.
